The values below come from the supplement of paper PMC6555819.

What all share (assay): PBM binding z-score (relative to random genomic background probes); higher = stronger binding; sequences stand for … in GC…GCGATTGACAGCGTAGAATGAAGG
Experiment [1] deals with FXR:RXRa (NR concentration 270 nM, RXRa partner concentration 90 nM). The method, boiled down:
(§1)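 Antibodies against each partner of ligand-free nuclear receptor dimers (one per run) detected binding on custom Agilent 4×180K protein-binding microarrays after 1 h incubation. The double-stranded probes had 34-nt variable regions carrying direct-repeat seeds, single-nucleotide variants, half-site ablations and random human genomic background sequences. Binding z-scores, from regression-normalized fluorescence, use the random background probes as reference.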

For experiment [2], the system named is LXRa:RXRa (NR concentration 270 nM, RXRa partner concentration 90 nM). The method, boiled down:
as §1

Experiment [3] concerns LXRa homodimer (NR concentration 270 nM). The method, boiled down:
as §1

The test system of experiment [4] is LXRb:RXRa (NR concentration 270 nM, RXRa partner concentration 90 nM). The method, boiled down: as §1
The subject of experiment [5] is LXRb homodimer (NR concentration 270 nM). The method, boiled down: as §1
Experiment [6] concerns PPARa:RXRa (NR concentration 270 nM, RXRa partner concentration 90 nM). The method, boiled down:
as §1

The subject of experiment [7] is PPARg:RXRa (NR concentration 180 nM, RXRa partner concentration 90 nM). The method, boiled down: as §1
Experiment [8] concerns PPARg:RXRa 270nM:90nM, anti-RXR (NR concentration 270 nM, RXRa partner concentration 90 nM). The method, boiled down:
as §1

The subject of experiment [9] is PPARg:RXRa 30nM:10nM, anti-RXR (NR concentration 30 nM, RXRa partner concentration 10 nM). The method, boiled down: as §1
Experiment [10] concerns PPARg:RXRa 90nM:30nM, anti-RXR (NR concentration 90 nM, RXRa partner concentration 30 nM). The method, boiled down:
as §1

Experiment [11] relates to PPARg:RXRa DBDmut IVT, anti-RXR (DBD mutation: RXRa K156A/R161A, NR concentration 270 nM, RXRa partner concentration 90 nM). The method, boiled down:
as §1

For experiment [12], the system named is PPARg:RXRa IVT, anti-PPARg (NR concentration 270 nM, RXRa partner concentration 90 nM). The method, boiled down: as §1
Experiment [13] relates to PPARg DBDmut:RXRa IVT, anti-PPARg (DBD mutation: PPARg1 K132A/R137A, NR concentration 270 nM, RXRa partner concentration 90 nM). The method, boiled down:
as §1

In experiment [14] the test system is PPARg DBDmut IVT, anti-PPARg (DBD mutation: PPARg1 K132A/R137A, NR concentration 270 nM). The method, boiled down:
as §1

Experiment [15] has as its system PPARg homodimer (NR concentration 180 nM). The method, boiled down:
as §1

The subject of experiment [16] is PXR:RXRa (NR concentration 270 nM, RXRa partner concentration 90 nM). The method, boiled down:
as §1

Experiment [17] has as its system PXR homodimer (NR concentration 270 nM). The method, boiled down:
as §1

For experiment [18], the system named is RARa:RXR (NR concentration 270 nM, RXRa partner concentration 90 nM). The method, boiled down:
as §1

The test system of experiment [19] is RARa homodimer (NR concentration 270 nM). The method, boiled down:
as §1

The subject of experiment [20] is RARb:RXRa (NR concentration 270 nM, RXRa partner concentration 90 nM). The method, boiled down: as §1

In the case of GCGACTGGGGCATCAGCACGTTACCATAACTTAA, the PBM binding z-score in experiment [1] is -0.278; in experiment [2] it was -0.417; in experiment [3] it was -0.429; in experiment [4], 0.31; in [5], -0.932; in [6], 0.476. For the same sequence, the PBM binding z-score is 0.927 in experiment [7]; 0.64 in [8]; -0.0937 in [9]; 0.15 in experiment [10]; 3.89 in [11]; 3 in experiment [12]. For the same sequence, the PBM binding z-score was 0.00267 in [13]; -0.723 in experiment [14]; -0.048 in [15]; -0.493 in experiment [16]; -0.113 in [17]; -0.399 in [18]. The PBM binding z-score in experiment [19] was -0.0529; in experiment [20], 0.327.
With TTACCAAGGTGAGCTGACGTCGTTGATCCAACTC, the PBM binding z-score in [1] is -0.0042; in experiment [2] it was -0.397; in experiment [3] it was -0.855; in experiment [4], -0.446; in [5], -0.946; in experiment [6] it was 0.149. In addition, the PBM binding z-score in experiment [7] is 0.0549; in experiment [8], 0.41; in experiment [9], -0.0176; in experiment [10] it was -0.026; in experiment [11] it was 0.771; in experiment [12] it was 1.43. Also, the PBM binding z-score was -0.733 in experiment [13]; -0.641 in [14]; -0.886 in [15]; -0.363 in experiment [16]; -0.913 in experiment [17]; -0.1 in experiment [18]. Also, the PBM binding z-score in experiment [19] was -1.03; in experiment [20], 0.866.
With CAAACTAGGTCATGGTCAAAGTCGGTTTGTGCCA, the PBM binding z-score in experiment [1] turned out to be 3.73; in [2], 2.64; in experiment [3], 0.245; in experiment [4], 1.94; in [5], 0.0742; in [6], 4.74. Also, the PBM binding z-score was 8.15 in experiment [7]; 6.86 in [8]; 4.7 in experiment [9]; 6.63 in experiment [10]; 8.43 in experiment [11]; 8.57 in [12]. Also, the PBM binding z-score in experiment [13] is 2.9; in [14], 1.82; in experiment [15] it was 2.21; in experiment [16], 1.75; in experiment [17], -0.231; in experiment [18], 2.44. Also, the PBM binding z-score in experiment [19] is 0.58; in [20] it was 4.01.
Consider ATACCAACGTGATCGTGAGGTCGTTGATACTAAC, for which the PBM binding z-score was 0.885 in [1]; 0.498 in [2]; 0.494 in [3]; 0.84 in [4]; -0.123 in [5]; 0.65 in experiment [6]. Moreover, the PBM binding z-score in experiment [7] was 0.385; in experiment [8], -0.0479; in experiment [9], -0.202; in [10], -0.163; in [11] it was -0.625; in [12], 0.0964. Further, the PBM binding z-score in experiment [13] stood at 0.725; in experiment [14] it was 0.527; in experiment [15], 0.699; in experiment [16], 1.67; in [17], 0.835; in [18], 1.23. Further, the PBM binding z-score in experiment [19] is -0.137; in [20], 0.259.
With GCGACTGGGGCAAAGGAGGTTACCATAAGGTTGG, the PBM binding z-score in experiment [1] is 1.77; in experiment [2], 1.09; in [3] it was -0.0421; in experiment [4], 0.882; in experiment [5], -0.261; in experiment [6], 2.06. The PBM binding z-score in [7] amounted to 3.15; in experiment [8], 3.93; in [9], 1.89; in experiment [10], 3.87; in [11] it was 4.69; in [12], 3.76. Also, the PBM binding z-score in [13] was -0.0461; in [14] it was -0.579; in experiment [15], 1.05; in experiment [16], 1.54; in experiment [17], -0.167; in experiment [18], 1.41. For the same sequence, the results for the PBM binding z-score in [19] and in experiment [20] were -0.0952 and 1.26, respectively.
For CGAACGAGGGCATGCGTTGATAGCAAATGCCGAT, the PBM binding z-score in [1] is 0.569; in experiment [2], 0.207; in experiment [3], -0.45; in experiment [4] it was 0.0933; in experiment [5], -0.834; in experiment [6], 1.12. Moreover, the PBM binding z-score in [7] is 0.923; in experiment [8], 0.579; in [9] it was -0.693; in [10] it was 0.0948; in experiment [11], 2.51; in experiment [12] it was 1.72. The PBM binding z-score in [13] is -0.297; in [14], -0.501; in experiment [15], 0.165; in experiment [16] it was 0.344; in experiment [17], -0.453; in experiment [18] it was 0.5. The PBM binding z-score is -0.165 in experiment [19] and 1.95 in experiment [20].
As for TCTGCTAGGTAAGTTGGTCAGCTAACGAGCTGCC, the PBM binding z-score in experiment [1] is -0.553; in experiment [2], -0.651; in experiment [3], -0.909; in experiment [4], -0.852; in experiment [5], -0.795; in experiment [6], -0.166. For the same sequence, the PBM binding z-score is -0.748 in [7]; 0.411 in experiment [8]; 1.22 in [9]; 0.642 in experiment [10]; 0.619 in experiment [11]; 0.862 in [12]. Moreover, the PBM binding z-score is -0.126 in experiment [13]; -0.493 in experiment [14]; -1.41 in [15]; -0.474 in experiment [16]; -1.39 in experiment [17]; -0.538 in experiment [18]. Further, the PBM binding z-score in experiment [19] is -1.81; in experiment [20] it was -0.235.
